These results are taken from PubChem BioAssay (NCI).

This is part of a sample that, as a whole, favours compounds with a hit. Of some 83,000 tested, about 20% had one in any assay.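 Single-concentration screen, 48 h exposure, 96-well plates. Endpoint: percent growth. Below 10 = active.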 Values without a mark were called inactive. Activity calls are given as the source filed them.

What all share (test): NCI-60 one-dose screen, 48 h (100 = growth as untreated, 0 = no growth, -100 = all killed)
What all share (settings): 10 µM unless noted

For assay [1], the system named is SR leukemia.
Assay [2] has as its system RPMI-8226 leukemia.
The subject of assay [3] is OVCAR-5 ovarian.
Assay [4] concerns OVCAR-4 ovarian.
The subject of assay [5] is SK-OV-3 ovarian.
The test system of assay [6] is IGROV1 ovarian.
Assay [7] has as its system OVCAR-3 ovarian.
Assay [8] has as its system HS 578T breast.
For assay [9], the system named is NCI/ADR-RES ovarian.
Assay [10] deals with OVCAR-8 ovarian.

Regarding `CCOC(=O)c1c(NC(=O)c2cccc(C(F)(F)F)c2)sc2c3c(ccc12)OCN(C)C3`, the growth was -41.7% (active) in assay [1]; -47.6% (active) in assay [2]; -14% (active) in assay [3]; -44.2% (active) in [4]; 75.7% in assay [5]; -78.7% (active) in [6]. Also, the growth is -44.7% (active) in assay [7], 38.4% in assay [8] and -54.3% (active) in assay [9].
As for `C#CCN(C)CCCOc1ccc(NC(=O)CCCCCCC(=O)NO)cc1Cl`, the growth in assay [1] is 13.7%; in assay [2] it was 0.211% (active); in [3] it was 12.8%; in assay [4] it was 41.9%; in assay [5], 18.2%; in assay [7], 27.8%. The growth is 19.7% in [8] and 65.4% in assay [9].
In the case of `O=C(CCCCCCNC(=O)C(O)(O)C(F)(F)F)Nc1ccc(Br)cc1`, the growth in [1] is 8.58% (active); in [2], 20.7%; in assay [3], 5.89% (active); in assay [4] it was 28.5%; in assay [5], -13.4% (active); in [6], 15.7%. The growth in [7] was -12.8% (active); in assay [8], 15.7%; in assay [9], 16.9%.
Turning to `CC[C@H](CC[C@@H](C)[C@H]1CC[C@H]2[C@@H]3CC(=O)C4=CC(=O)/C(=C/c5ccc([N+](=O)[O-])cc5)C[C@]4(C)[C@H]3CC[C@]12C)C(C)C`, the growth in assay [1] was 84.3%; in [2], 83.5%; in assay [3] it was 105%; in [4] it was 108%; in assay [5], 124%; in [6] it was 111%. The growth in [8] is 119%; in [9], 106%.
For the compound `Cc1nc(N)sc1-c1csc(Nc2ccc(C(F)(F)F)cc2)n1`, the growth in assay [1] is 18.9%; in assay [2], 26.6%; in assay [3], 32.2%; in [4], 42.7%; in [5], 65.5%; in assay [6], 18.9%. For the same compound, the growth in [7] is 20.8%; in assay [8] it was 32.4%; in [9] it was 27.3%.
As to `CNCCN(C)c1ccc(Nc2cc(NC3CC3)n3ncc(C#N)c3n2)cc1NC(C)=O`, the growth in assay [1] is 6.13% (active); in assay [2], 12.2%; in assay [3], 7.68% (active); in [4], 2.94% (active); in assay [5], -13.6% (active); in assay [6], -18.3% (active). In addition, the growth in [7] was -16.9% (active); in assay [8] it was -19% (active); in assay [9], 45.5%.
Take `O=C(CCCCCCNC(=O)C(O)(O)C(F)(F)F)Nc1ccc(Cl)cc1`: the growth is 12.1% in assay [1]; 20.1% in [2]; 9.85% (active) in assay [3]; 47.4% in [4]; -6.99% (active) in assay [5]; 27.8% in [6]. Besides, the growth is 24.9% in assay [7], 33.2% in [8] and 24.6% in assay [9].
Regarding `COc1ccc(C(=NNS(=O)(=O)c2ccc(C)cc2)c2ccccc2)cc1OC`, the growth is 111% in assay [1]; 93.6% in [2]; 103% in assay [3]; 102% in assay [4]; 107% in assay [5]; 90.8% in assay [6]. Moreover, the growth in assay [8] was 104%; in assay [9], 96.8%.
For the compound `O=C(CCCCCCNC(=O)C(O)(O)C(F)(F)F)Nc1ccc(-c2ccccc2)cc1`, the growth was 2.65% (active) in [1]; 15.1% in assay [2]; 9.32% (active) in assay [3]; 36.6% in assay [4]; -22.6% (active) in [5]; 14.3% in assay [6]. For the same compound, the growth was -16.6% (active) in assay [7], 33.8% in assay [8] and 7.74% (active) in [9].
As to `C[C@H](Nc1ncnc2ccc(-c3cnc(Cl)c(NS(C)(=O)=O)c3)cc12)c1ccccc1`, the growth was -20.1% (active) in [1]; -7.72% (active) in assay [2]; -14.9% (active) in [3]; 0.576% (active) in assay [4]; -65.5% (active) in assay [5]; -28.8% (active) in [6]. The growth in assay [7] was -65.9% (active); in assay [8] it was -20% (active); in assay [9] it was 7.69% (active).
As for `O=S(=O)(NCCCNc1nccc(-c2[nH]c(-c3ccccc3)nc2-c2ccc(F)c(O)c2)n1)c1cccc2ccccc12`, the growth was 28.6% in assay [1]; 4.6% (active) in assay [2]; 146% in [3]; 81.9% in assay [4]; 103% in [5]; 58.3% in assay [6]. Besides, the growth in assay [7] was 88.4%; in assay [8], 40.7%; in assay [9], 91.1%.
As to `CCOC(=O)c1cnc2c(-c3ccc(Cl)c(Cl)c3)cnn2c1`, the growth is 23.1% in assay [1]; 87.7% in assay [2]; 99.8% in [3]; 98.8% in [4]; 90.8% in assay [5]; 79.1% in [6]. Moreover, the growth is 70.8% in [7], 82.6% in assay [8] and 58.5% in assay [9].
As for `Cc1ccc(/C=N/Nc2nc(Nc3ccccc3)nc(Nc3ccc(S(N)(=O)=O)cc3)n2)cc1`, the growth in assay [1] was 35.5%; in assay [2] it was 44%; in [10], 69.2%; in [3] it was 84.5%; in assay [5], 110%; in assay [6], 53.4%. Also, the growth is 62.9% in assay [8] and 101% in assay [9].
As to `N#CC1=C2NCCCNc3oc(nc3C#N)Cc3ccccc3CC(=N1)O2`, the growth was 36.6% in [1]; 19.9% in [2]; 102% in [3]; 94.5% in [4]; 102% in assay [5]; 93.4% in [6]. Moreover, the growth in assay [8] is 92.4%; in [9], 97.8%.
Take `CCN(CC)c1ccc(/C=N/NC(=O)c2ccc(NS(C)(=O)=O)cc2)cc1`: the growth is 13.5% in assay [1]; 42% in assay [2]; 49.4% in assay [3]; 35.6% in [4]; 35.4% in assay [5]; 21.2% in [6]. For the same compound, the growth was 65.6% in assay [8] and 58.3% in assay [9].
With `Nc1nc(=O)n([C@H]2C[C@H](O)[C@@H](CO)O2)cc1C=O`, the growth was 110% in assay [2]; 11.3% in assay [10]; 94.2% in assay [3]; 78.1% in assay [4]; 116% in assay [5]; 106% in [6]. In addition, the values for the growth in assay [7], in assay [8] and in assay [9] were 116%, 129% and 9.49% (active), respectively.
